From PubChem BioAssay (NCI)
Compounds without any hit were thinned out: in the full panel of roughly 79,000, 15% have a hit. A number with no mark means an inactive call. The source made the active and inactive calls. Cut-off read from the data, not from the text of the source: active = growth inhibition above about 70%; inactive = the rest.

Columns and labels:
[1] = NCI Yeast Anticancer Drug Screen. Data for the rad50 strain (AID 155);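 note: 0% = growth of vehicle-only cultures of the same strain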; conditions: S. cerevisiae rad50 strain growth inhibition, stronger effect = higher value
Summary of the method: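 Genetically altered yeast (DNA repair pathway); compound treatment; growth inhibition vs vehicle ctrl.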

[2] = NCI Yeast Anticancer Drug Screen. Data for the mec2-1 strain (AID 157); conditions: S. cerevisiae mec2-1 strain, stronger effect = higher value
Summary of the method: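 Yeast mec2-1 mutant treated with compound. Readout: growth inhibition vs vehicle controls.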

[3] = NCI Yeast Anticancer Drug Screen. Data for the sgs1 mgt1 strain (AID 161);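 note: 0% = growth of cultures given vehicle only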; conditions: S. cerevisiae sgs1 mgt1 strain, stronger effect = higher value
Summary of the method: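 Mutant yeast exposed to compound; growth scored against vehicle-only wells.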

[4] = NCI Yeast Anticancer Drug Screen. Data for the cln2 rad14 strain (AID 165);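 note: 0% = growth equal to vehicle treated cultures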; conditions: S. cerevisiae cln2 rad14 strain, stronger effect = higher value
Summary of the method: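 cln2 rad14 yeast strain; compound exposure; growth inhibition read vs vehicle controls.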

[5] = NCI Yeast Anticancer Drug Screen. Data for the bub3 strain (AID 167); conditions: S. cerevisiae bub3 mutant strain, stronger effect = higher value
Summary of the method: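 Yeast carrying a defined mutation is treated with each compound, and growth is compared with that of vehicle-exposed cells to give inhibition.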

[6] = NCI Yeast Anticancer Drug Screen. Data for the mlh1 rad18 strain (AID 175); conditions: S. cerevisiae mlh1 rad18 strain growth inhibition, stronger effect = higher value
Summary of the method: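 Yeast w/ defined DNA-repair lesions; compound exposure; growth vs vehicle controls → % inhibition.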

[7] = at 5.0 µM (retest, dose inferred, filed as 0.5)
[8] = at 50.0 µM (retest, dose inferred, filed as 5.0)

C/C=C(\C)C(=O)OC1C(C)=C2C(C1OC(=O)CCCCC)C(C)(OC(C)=O)CC(OC(=O)CCC)C1(O)C2OC(=O)C1(C)O (stereo not given)
growth inhibition [1, 7]: 26%
growth inhibition [1, 8]: 85% (active)
growth inhibition ([1]; at 50.0 µM): 77.6% (active)
growth inhibition [2, 7]: 15%
growth inhibition [2, 8]: 86% (active)
growth inhibition ([2]; at 50.0 µM): 83.5% (active)
growth inhibition [3, 7]: 20%
growth inhibition [3, 8]: 91% (active)
growth inhibition ([3]; at 50.0 µM): 74.8% (active)
growth inhibition [4, 7]: 34%
growth inhibition [4, 8]: 95% (active)
growth inhibition ([4]; at 50.0 µM): 82.6% (active)
growth inhibition [5, 7]: 17%
growth inhibition [5, 8]: 92% (active)
growth inhibition ([5]; at 50.0 µM): 73.4% (active)
growth inhibition [6, 7]: 34%
growth inhibition [6, 8]: 87% (active)
growth inhibition ([6]; at 50.0 µM): 67.6%

CC(=O)NC1C(S[As](C)C)OC(COC(C)=O)C(OC(C)=O)C1OC(C)=O (stereo not given)
growth inhibition [1, 7]: 59%
growth inhibition [1, 8]: 98% (active)
growth inhibition ([1]; at 50.0 µM): 91% (active)
growth inhibition [2, 7]: 18%
growth inhibition [2, 8]: 95% (active)
growth inhibition ([2]; at 50.0 µM): 92.4% (active)
growth inhibition [3, 7]: 21%
growth inhibition [3, 8]: 54%
growth inhibition ([3]; at 50.0 µM): 88.5% (active)
growth inhibition [4, 7]: 12%
growth inhibition [4, 8]: 73% (active)
growth inhibition ([4]; at 50.0 µM): 88.7% (active)
growth inhibition [5, 7]: 55%
growth inhibition [5, 8]: 98% (active)
growth inhibition ([5]; at 50.0 µM): 86.1% (active)
growth inhibition [6, 7]: 44%
growth inhibition [6, 8]: 98% (active)
growth inhibition ([6]; at 50.0 µM): 89.5% (active)

O=C(O)C1(c2ccccc2)OC1c1ccccc1 (stereo not given)
growth inhibition [1, 7]: 2%
growth inhibition [1, 8]: 67%
growth inhibition ([1]; at 50.0 µM): 47%
growth inhibition [2, 7]: 0%
growth inhibition [2, 8]: 82% (active)
growth inhibition ([2]; at 50.0 µM): 81.3% (active)
growth inhibition [3, 7]: 3%
growth inhibition [3, 8]: 71% (active)
growth inhibition ([3]; at 50.0 µM): 84.7% (active)
growth inhibition [4, 7]: 2%
growth inhibition [4, 8]: 80% (active)
growth inhibition ([4]; at 50.0 µM): 79.8% (active)
growth inhibition [5, 7]: -6%
growth inhibition [5, 8]: 93% (active)
growth inhibition ([5]; at 50.0 µM): 64.6%
growth inhibition [6, 7]: -1%
growth inhibition [6, 8]: 86% (active)
growth inhibition ([6]; at 50.0 µM): 84.3% (active)

CC1=CC2OC3CC4OC(=O)/C=C/C=C/C(=O)OCCC(C)C(O)C(=O)OCC2(CC1O)C4(C)C31CO1 (stereo not given)
growth inhibition [1, 7]: 96% (active)
growth inhibition [1, 8]: 98% (active)
growth inhibition ([1]; at 50.0 µM): 92.3% (active)
growth inhibition [2, 7]: 96% (active)
growth inhibition [2, 8]: 98% (active)
growth inhibition ([2]; at 50.0 µM): 93.1% (active)
growth inhibition [3, 7]: 98% (active)
growth inhibition [3, 8]: 99% (active)
growth inhibition ([3]; at 50.0 µM): 93.2% (active)
growth inhibition [4, 7]: 97% (active)
growth inhibition [4, 8]: 98% (active)
growth inhibition ([4]; at 50.0 µM): 91.7% (active)
growth inhibition [5, 7]: 96% (active)
growth inhibition [5, 8]: 98% (active)
growth inhibition ([5]; at 50.0 µM): 91.7% (active)
growth inhibition [6, 7]: 96% (active)
growth inhibition [6, 8]: 97% (active)
growth inhibition ([6]; at 50.0 µM): 91.5% (active)

CCOP(=S)(OCC)SC(O)(C(F)F)C(F)F
growth inhibition [1, 7]: 5%
growth inhibition [1, 8]: 34%
growth inhibition ([1]; at 50.0 µM): 28.8%
growth inhibition [2, 7]: -3%
growth inhibition [2, 8]: 54%
growth inhibition ([2]; at 50.0 µM): 22.9%
growth inhibition [3, 7]: 3%
growth inhibition [3, 8]: 62%
growth inhibition ([3]; at 50.0 µM): 42%
growth inhibition [4, 7]: -3%
growth inhibition [4, 8]: 32%
growth inhibition ([4]; at 50.0 µM): 22.4%
growth inhibition [5, 7]: -2%
growth inhibition [5, 8]: 69%
growth inhibition ([5]; at 50.0 µM): 39.4%
growth inhibition [6, 7]: 0%
growth inhibition [6, 8]: 78% (active)
growth inhibition ([6]; at 50.0 µM): 30.7%

CCCCC1CCCCCCc2[nH]c(/C=C3\N=C(c4ccc[nH]4)C=C3OC)cc21 (stereo not given)
growth inhibition [1, 7]: 24%
growth inhibition [1, 8]: 91% (active)
growth inhibition ([1]; at 50.0 µM): 82.3% (active)
growth inhibition [2, 7]: 23%
growth inhibition [2, 8]: 93% (active)
growth inhibition ([2]; at 50.0 µM): 86.5% (active)
growth inhibition [3, 7]: 45%
growth inhibition [3, 8]: 93% (active)
growth inhibition ([3]; at 50.0 µM): 84.8% (active)
growth inhibition [4, 7]: 39%
growth inhibition [4, 8]: 94% (active)
growth inhibition ([4]; at 50.0 µM): 81.2% (active)
growth inhibition [5, 7]: 29%
growth inhibition [5, 8]: 93% (active)
growth inhibition ([5]; at 50.0 µM): 81.9% (active)
growth inhibition [6, 7]: 34%
growth inhibition [6, 8]: 90% (active)
growth inhibition ([6]; at 50.0 µM): 80.5% (active)

N=P(c1ccccc1)(c1ccccc1)c1ccccc1.[O]=[Cr](=[O])([OH])[O][Cr](=[O])(=[O])[OH]
growth inhibition [1, 7]: 9%
growth inhibition [1, 8]: 80% (active)
growth inhibition ([1]; at 50.0 µM): 71.3% (active)
growth inhibition [2, 7]: 5%
growth inhibition [2, 8]: 76% (active)
growth inhibition ([2]; at 50.0 µM): 26.4%
growth inhibition [3, 7]: 16%
growth inhibition [3, 8]: 91% (active)
growth inhibition ([3]; at 50.0 µM): 37.3%
growth inhibition [4, 7]: -4%
growth inhibition [4, 8]: 50%
growth inhibition ([4]; at 50.0 µM): 8.95%
growth inhibition [5, 7]: -4%
growth inhibition [5, 8]: 81% (active)
growth inhibition ([5]; at 50.0 µM): 11.2%
growth inhibition [6, 7]: 4%
growth inhibition [6, 8]: 57%
growth inhibition ([6]; at 50.0 µM): 53.2%

S=C(S)N1CCOCC1
growth inhibition [1, 7]: 62%
growth inhibition [1, 8]: 94% (active)
growth inhibition ([1]; at 50.0 µM): -11.9%
growth inhibition [2, 7]: 50%
growth inhibition [2, 8]: 84% (active)
growth inhibition ([2]; at 50.0 µM): 28.1%
growth inhibition [3, 7]: 37%
growth inhibition [3, 8]: 82% (active)
growth inhibition ([3]; at 50.0 µM): 42.7%
growth inhibition [4, 7]: -2%
growth inhibition [4, 8]: 75% (active)
growth inhibition ([4]; at 50.0 µM): -23.9%
growth inhibition [5, 7]: 45%
growth inhibition [5, 8]: 86% (active)
growth inhibition ([5]; at 50.0 µM): 98.3% (active)
growth inhibition [6, 7]: 60%
growth inhibition [6, 8]: 88% (active)
growth inhibition ([6]; at 50.0 µM): 19.5%

Cc1cc(N(CCCl)CCCl)ccc1CN1CCCN(Cc2ccc(N(CCCl)CCCl)cc2C)C1c1ccc(N(CCCl)CCCl)cc1C
growth inhibition [1, 7]: 4%
growth inhibition [1, 8]: 98% (active)
growth inhibition ([1]; at 50.0 µM): 98% (active)
growth inhibition [2, 7]: -2%
growth inhibition [2, 8]: 99% (active)
growth inhibition ([2]; at 50.0 µM): 98% (active)
growth inhibition [3, 7]: 2%
growth inhibition [3, 8]: 99% (active)
growth inhibition ([3]; at 50.0 µM): 98.8% (active)
growth inhibition [4, 7]: 1%
growth inhibition [4, 8]: 98% (active)
growth inhibition ([4]; at 50.0 µM): 87% (active)
growth inhibition [5, 7]: 7%
growth inhibition [5, 8]: 99% (active)
growth inhibition ([5]; at 50.0 µM): 97.7% (active)
growth inhibition [6, 7]: 21%
growth inhibition [6, 8]: 98% (active)
growth inhibition ([6]; at 50.0 µM): 98.6% (active)

Oc1cccc2cccnc12 (tested in a mixture with another compound)
growth inhibition [1, 7]: -6%
growth inhibition [1, 8]: 2%
growth inhibition ([1]; at 50.0 µM): 73.5% (active)
growth inhibition [2, 7]: -5%
growth inhibition [2, 8]: -6%
growth inhibition ([2]; at 50.0 µM): 83.8% (active)
growth inhibition [3, 7]: -4%
growth inhibition [3, 8]: 2%
growth inhibition ([3]; at 50.0 µM): 64%
growth inhibition [4, 7]: -6%
growth inhibition [4, 8]: -10%
growth inhibition ([4]; at 50.0 µM): -20.8%
growth inhibition [5, 7]: -5%
growth inhibition [5, 8]: -4%
growth inhibition ([5]; at 50.0 µM): 89.8% (active)
growth inhibition [6, 7]: 0%
growth inhibition [6, 8]: -15%
growth inhibition ([6]; at 50.0 µM): 85.5% (active)
